Experimental data taken from PubChem BioAssay AID453 (PCMD, 2006).
Screen size: about 63,000 compounds; about 75 (0.1%) were called active. The sample as a whole holds a higher share of actives than the screen did. Unmarked numbers belong to inactive results. Cut-off read from the data, not from the text of the source: active = inhibition above about 21%; inactive = the rest.

These compounds were tested against Cathepsin B (Homo sapiens) (UniProt P07858) (assay: human cathepsin B inhibitors, primary screen, biochemical, fluorogenic substrate (AID 453;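 note: 0% = enzyme with no compound and 100% = no enzyme blank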)). Settings: purified cathepsin B, fluorescence, stronger effect = higher value,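 tested at 10 µM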.

SMILES	inhibition
CN(Cc1ccccc1)C(=O)CCNC(=O)Cn1cnc2ccccc2c1=O	-3.16%
CC1(C)C/C(=C(/C#N)C(N)=O)CCO1	9.43%
COC(=O)C1=C(C)OC(N)=C(C#N)C1c1cc(OC)ccc1OC (stereo not drawn)	4.88%
COc1ccccc1-c1nnc(SCC(=O)N2CC(C)CC(C)C2)o1 (stereo not drawn)	-0.15%
CCN(CC)CCCNC(=O)c1cc(-c2cccc(Cl)c2)on1	4.03%
CCCCC(=O)Nc1ccc(C(=O)NCCCn2ccnc2)cc1	-0.94%
CC1(C)CC(=O)C(C2=NC(C)(C)Cc3ccccc32)=C(O)C1	0.19%
CC1=C2C(=O)OC(c3ccoc3)C2(C)CCC1 (stereo not drawn)	0.12%
O=c1oc2c(CN3CCCCC3)c(O)ccc2c2c1CCCCC2	-33.1%
N#CCSc1nc2ccccc2c(=O)n1-c1ccccc1	5.09%
CC(C)c1nc(-c2ccccn2)no1	-4.78%
CCC(c1nnnn1C1CCCC1)N1CCN(C(=O)c2ccco2)CC1 (stereo not drawn)	4.25%
Cc1ccc2oc(=O)c3cnn(CC(=O)N4CCN(c5ccccn5)CC4)c3c2c1	3.28%
COc1ccc(CCNC(=O)C2CCCN(Cc3nc(-c4cccc(Cl)c4)oc3C)C2)cc1OC (stereo not drawn)	3.18%
COc1cccc(-c2nnc(NC(=O)c3ccc(S(=O)(=O)N(CC(C)C)CC(C)C)cc3)o2)c1	3.9%
O=C(O)CCC(=O)NCc1ccc2[nH]c3c(c2c1)CCCC3	3.83%
O=C(c1cccc(C(=O)N2CCc3ccccc32)n1)N1CCc2ccccc21	3.59%
CCC(=O)c1ccc(OCC(O)CN2C(=O)NC(C)(C)C2=O)cc1 (stereo not drawn)	2.56%
CCCCOC(=O)Nc1nccs1	2.38%
CCCCC(CCC(=O)Nc1ccc(C(=O)OCC)cc1)C(=O)O (stereo not drawn)	-0.09%
CC(CCc1ccccc1)NC(=O)c1ccc(Br)o1 (stereo not drawn)	-4.56%

SMILES	inhibition
CCCCNc1nc2c(c(=O)n(C)c(=O)n2C)n1Cc1cccc(OC)c1	0.69%
O=c1c(F)cn(C2CCCO2)c(=O)n1Cc1ccccc1Cl (stereo not drawn)	-1.02%
CCCCc1nc2ccccc2c(=O)n1NC(=O)c1c(O)c2cccc3c2n(c1=O)CC3	-2.29%
CC(C)OC(=O)c1cc(NC(=O)C2C3CCC(O3)C2C(=O)O)cc(C(=O)OC(C)C)c1 (stereo not drawn)	2.7%
CCCC(=O)N1c2ccc(-c3csc(N)n3)cc2CC1C (stereo not drawn)	1.69%
Cc1ccc(NC(=O)CN(C)S(=O)(=O)c2cnc[nH]2)cc1C	3.83%
O=C(CSc1nnc2ccccn12)c1ccccc1	8.89%
C=C(C)CSc1nc(N)c2c3c(sc2n1)CCC3	-1.31%
O=CN1CCN(C2CC(=O)N(c3ccc4c(c3)OCO4)C2=O)CC1 (stereo not drawn)	-5.45%
COc1ccc(C2CC(c3ccccc3)Nc3ncnn32)cc1 (stereo not drawn)	7.13%
O=C(CCCn1c(=O)oc2ccccc21)Nc1cccnc1	-0.71%
Cn1c2c(c(=O)n(C)c1=O)CN(Cc1ccco1)CN2	2.04%
CN(CCC#N)c1ncnc2scc(-c3ccccc3)c12	-3.88%
Cn1nnnc1SCC(=O)N1CCN(C(c2ccccc2)c2ccccc2)CC1	8.32%
CCC(=O)c1ccc(OCC(O)CN2CC(C)OC(C)C2)cc1 (stereo not drawn)	1.68%
O=C(COc1ccc(Cl)cc1)Nc1ccccc1CO	-0.12%
COC(=O)c1ccccc1NC(=O)CN(Cc1ccccc1)S(C)(=O)=O	-3.25%
N#Cc1c(N)n(CCOC(=O)c2ccc(Cl)cc2)c2nc3ccccc3nc12	0.87%
CCOc1ccc2c(c1)cc(CN(C(=O)CC)C1CCCCC1)c1nnnn12	10.1%
O=S(=O)(NCCOc1cccc2cccnc12)c1ccc(F)cc1	-0.09%
O=C(C1=C(O)C(=O)N(Cc2ccccc2)C1c1cccnc1)c1ccco1 (stereo not drawn)	-2.37%

SMILES	inhibition
CCCOc1ccc(/C(O)=C2/C(=O)C(=O)N(CCN(C)C)C2c2ccc(OC)c(OC)c2)cc1 (stereo not drawn)	0.77%
CCOC(=O)c1c(C)nc(-c2ccccc2)nc1NC(=O)C(C)C	-1.86%
CCOC(=O)N1CCC(Nc2c(NCCCN3CCN(c4ccc(OC)cc4)CC3)c(=O)c2=O)CC1	4.27%
O=C(C1CCN(S(=O)(=O)c2cnc[nH]2)CC1)N1CCN(Cc2ccc3c(c2)OCO3)CC1	5.41%
CCCn1c(C(O)c2cc(OC)ccc2OC)nc2ccccc21 (stereo not drawn)	5.72%
COc1ccc2c(c1)C(C)=CC(C)(C)N2C(=O)CNCc1ccc2c(c1)OCO2	0.73%
O=C1Nc2ccccc2C12Nc1ccccc1S2 (stereo not drawn)	-3.59%
CC(=O)N(CN1C(=O)C2CC=CCC2C1=O)c1cccc(Cl)c1 (stereo not drawn)	-3.62%
O=C(NCC(F)(F)F)Nc1nnc(C(F)(F)F)s1	2.4%
CCOc1cc(C(=O)Nc2ncccn2)cc(OCC)c1OCC	-3.7%
CN(C)/C=C1\C=C(c2ccccc2)OC1=O	6.09%
O=C1N(Cc2ccc3c(c2)OCO3)c2ccccc2C1(O)c1c[nH]c2ccccc12 (stereo not drawn)	-2.6%
Cc1ccc(F)cc1NC(=O)Cc1nn(C)c(=O)c2ccccc12	2.55%
COc1ccc(CCNC(=O)CSc2nnc(-c3cccc(F)c3)o2)cc1OC	1.18%
Cn1c(=O)oc2cc(S(=O)(=O)N3CCC(C(=O)Nc4ccc(OC(F)(F)F)cc4)CC3)ccc21	1.08%
CCCC(=O)N1CCc2[nH]c3ccccc3c2C1	0.39%
CCOc1ccc2[nH]c(=O)c(CN(CCCO)C(C)=O)cc2c1	2.29%
CC(C)(C)Oc1ncc(Br)c(OC(C)(C)C)n1	-1.01%
Cc1ccc(C(C(=O)NC2CCCCC2)N(C(=O)c2csnn2)C2CC2)o1 (stereo not drawn)	4.47%
CCCOc1ccc(C2C(C(=O)c3ccc(C)o3)=C(O)C(=O)N2CCCn2ccnc2)cc1 (stereo not drawn)	2.38%
O=C(CN1CCOc2ccccc21)N1CCC(Cc2ccccc2)CC1	0.85%

SMILES	inhibition
CCOC(=O)N1CCN(C(=O)C2CCCN(c3ncnc4c3sc3cccc(F)c34)C2)CC1 (stereo not drawn)	-3.56%
COc1ccc(C)c(Cn2c(-c3nonc3N)nc3ccccc32)c1	45.2% (active)
CCOC(=O)N1CCN(CC(=O)n2c(C)c(C)c3ccccc32)CC1	-1.09%
O=C(NCc1ccccn1)c1cnc2sccn2c1=O	-2.74%
CC(=O)Nc1nonc1-c1nc2ccccc2n1Cc1ccccn1	-4.81%
O=C(O)C1CCCCC1C(=O)Nc1ccc(Cl)cc1 (stereo not drawn)	-2.32%
CCOc1ccccc1C1NC(=O)NC(C)=C1C(=O)OCc1ccco1 (stereo not drawn)	2.19%
CC(C)(C)n1nnnc1C(c1cccs1)N(Cc1cccnc1)CC1CCCO1 (stereo not drawn)	3.9%
Cc1onc(-c2ccccc2)c1C(=O)N1CCOCC1	6.53%
O=C(O)C1CCN(S(=O)(=O)N2CCOCC2)CC1	4.13%
Nc1scc(-c2ccncc2)c1Cl	3.27%
CCCCCC(=O)Nc1ccc2oc(-c3ccncc3)nc2c1	-2.27%
Nc1nonc1-c1nc2ccccc2n1Cc1ccc(F)cc1	73.1% (active)
CCOCCOC(=O)C1=C(C)N(C)C(=O)NC1c1ccccc1F (stereo not drawn)	1.21%
Cc1ccc(C(=O)Nc2ccc3c(c2)OCO3)cc1S(=O)(=O)N1CCCCC1	49.6% (active)
CN1c2ccccc2-c2nc3ccccc3n2C1c1ccco1 (stereo not drawn)	-10.8%
COc1ccccc1NC(=O)CSc1nnc(Cc2cccn2C)n1-c1ccc(F)cc1	2.97%
Cc1nnc(N(Cc2ccco2)C(=O)c2ccno2)s1	-4.93%
Cc1cccc(N2CCN(C(=O)C3CCN(S(=O)(=O)c4cnc[nH]4)CC3)CC2)c1C	44.5% (active)
CC(Sc1nncn1C)C(=O)Nc1ccccc1-c1ccccc1 (stereo not drawn)	-1.58%
